KCNQ2 pot = enhances the rat KCNQ2 potassium channel; O88943; CHO-K1 KCNQ2, FluxOR thallium flux fluorescence; stronger effect = higher value; B-score at 10 µM; hit rate 0.54% among 310,000; AID 2239;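 active = fluorescence ratio B-score at least 3 SD of library B-scores, with initial fluorescence B-score within 3 of them, cut at about 5.3 in these data; same plate scores as AID 2156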;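 note: B-score of peak minus minimum over baseline fluorescence ratio after K+ and Tl+ stimulus; positive B-score means potentiation of KCNQ2 with more thallium influx and brighter signal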
KCNQ2 inh = blocks the rat KCNQ2 potassium channel | O88943 | CHO-K1 KCNQ2, FluxOR thallium flux, 20 min; stronger effect = lower value | B-score at 10 µM | hit rate 1.1% among 310,000;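 active = fluorescence ratio B-score at most minus 3 library SDs, with starting brightness B-score within 2 library SDs, cut at about -5.5 in these data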
Kir21 conf inh = confirmation of mouse Kir2.1 potassium channel inhibitors | shares compounds with KCNQ2 pot | Kir2.1-expressing cells, FluxOR thallium flux fluorescence; stronger effect = lower value | Tl flux remaining, % of negative control (stronger effect = lower value), % at 10 µM | hit rate 41% among 2,300 | AID 2032;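 active = Primary-screen hit whose thallium flux fell at least 3 control SD below untreated wells in both duplicates, with normal baseline fluorescence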;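 note: 0% = blank wells without stimulus and 100% = stimulated no-compound controls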
HEK293 Tl flux = counter-screen for Kir2.1 inhibitors: effect in parental HEK293 cells. FluxOR signal as % of negative control (100 = no effect), % at 10 µM. FluxOR thallium flux fluorescence; 0% = unstimulated blank wells. AID 2105. shares compounds with KCNQ2 pot. hit rate 19% among 2,300;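 active = dye signal at least 3 control SD above or below untreated wells in both duplicates, raw fluorescence within 3, either direction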;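 note: percent is based on the flux ratio of peak minus minimum fluorescence over baseline F0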
CHO-K1 ctr = alters thallium flux in parental CHO-K1 cells, KCNQ2 counter-screen | shares compounds with KCNQ2 pot | FluxOR thallium flux fluorescence; zero = vehicle mean+3SD, 100% = vehicle-minus-blank window | activity increase over 3SD of controls, % at 10 µM | hit rate 43% among 1,200 | AID 2282;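 active = signal rise of at least 3 SD above the untreated control mean, in both duplicate wells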;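 note: counter screen of KCNQ2 potentiator hits so any rise reflects channel-independent effects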
KCNQ1 sel pot = human KCNQ1 counter-target activity of KCNQ2 potentiators; shares compounds with KCNQ2 pot; activation over 3SD threshold, % at 10 µM; hit rate 28% among 1,200; AID 2283; CHO KCNQ1 stable, FluxOR thallium flux fluorescence; beyond 3SD, as % of vehicle-control signal;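 active = fluorescence ratio rise of at least 3 SD of vehicle wells above their mean, in both replicate wells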;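 note: 0% = vehicle mean plus 3 SD and 100% = vehicle minus unstimulated blank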
KCNQ2 pot confirm = rat KCNQ2 channel potentiator confirmation. AID 2287. potentiation, less the hit threshold, % at 10 µM. hit rate 68% among 1,200. shares compounds with KCNQ2 pot. CHO-KCNQ2 cells, FluxOR thallium flux fluorescence;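 active = fluorescence ratio rising 3 SD or more over the vehicle control mean in both replicates, plus primary screen hit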;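 note: peak minus minimum thallium fluorescence divided by baseline after K/Tl stimulus; 0% = vehicle mean plus 3 SD and 100% = vehicle minus unstimulated blank difference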
Kir21 spec = selectivity of KCNQ2 potentiators: effect on mouse Kir2.1. AID 2345. shares compounds with KCNQ2 pot. hit rate 2% among 1,200. activity over 3SD threshold, % at 10 µM. HEK293 Kir2.1, FluxOR thallium flux fluorescence;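 active = fluorescence ratio rise of at least 3 SD above the vehicle-control mean, seen in both replicates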;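 note: 0% = vehicle mean plus 3 SD and 100% = vehicle minus no-stimulus blank window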
KCNQ2 W236L MoA = KCNQ2 potentiators acting on retigabine-insensitive rat KCNQ2 W236L mutant | shares compounds with KCNQ2 pot | CHO KCNQ2-W236L, automated patch clamp current | current increase over 3SD of negative controls (%), stronger effect = higher value, % at 25 µM | hit rate 10% among 940;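 active = current increase at least 3 SD of the untreated controls above them in both duplicate recordings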
Target sequence (O88943 whole entry W236L, looked up): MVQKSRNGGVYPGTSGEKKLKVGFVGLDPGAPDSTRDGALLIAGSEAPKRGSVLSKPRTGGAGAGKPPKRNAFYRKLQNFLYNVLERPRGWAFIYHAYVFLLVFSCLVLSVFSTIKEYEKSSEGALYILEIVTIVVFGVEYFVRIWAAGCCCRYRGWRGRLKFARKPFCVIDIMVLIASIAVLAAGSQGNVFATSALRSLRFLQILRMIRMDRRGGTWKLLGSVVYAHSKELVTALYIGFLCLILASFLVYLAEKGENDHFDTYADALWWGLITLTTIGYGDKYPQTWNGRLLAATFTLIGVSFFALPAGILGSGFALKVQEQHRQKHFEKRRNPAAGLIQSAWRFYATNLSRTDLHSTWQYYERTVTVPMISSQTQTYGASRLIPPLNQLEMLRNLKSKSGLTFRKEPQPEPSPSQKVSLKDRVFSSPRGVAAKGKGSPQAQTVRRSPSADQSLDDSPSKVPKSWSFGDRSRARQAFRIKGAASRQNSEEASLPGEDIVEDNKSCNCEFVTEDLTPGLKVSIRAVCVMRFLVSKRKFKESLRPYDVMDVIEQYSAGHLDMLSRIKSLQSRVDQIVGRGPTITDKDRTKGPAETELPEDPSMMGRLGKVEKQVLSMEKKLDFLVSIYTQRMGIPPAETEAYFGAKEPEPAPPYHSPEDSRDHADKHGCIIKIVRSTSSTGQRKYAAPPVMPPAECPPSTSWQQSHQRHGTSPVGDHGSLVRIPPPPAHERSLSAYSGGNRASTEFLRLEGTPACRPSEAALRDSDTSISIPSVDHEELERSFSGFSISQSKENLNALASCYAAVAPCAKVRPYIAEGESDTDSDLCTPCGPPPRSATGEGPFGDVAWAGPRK
Active calls of the source: *; i = inactive; / = no result given. An excerpt weighted towards active compounds, which were near 1.6% of everything screened.

SMILES	KCNQ2 pot	KCNQ2 inh	Kir21 conf inh	HEK293 Tl flux	CHO-K1 ctr	KCNQ1 sel pot	KCNQ2 pot confirm	Kir21 spec	others
COc1ccc(NC(=O)C2C3C=CC4(O3)C2C(=O)N(CCN2CCCCC2C)C4C(=O)NC2CCCCC2)cc1 (stereo unspecified)	/	i	/	/	/	/	/	/
CCOC(=O)c1ccc(CNC(=O)c2cc(COc3ccccc3SC)on2)o1	/	i	/	/	/	/	/	/
CNC(=S)NNC(=O)c1noc(C)c1C(=O)N1CCN(C(c2ccccc2)c2ccccc2)CC1	0.91	i	/	/	/	/	/	/
CCn1c(N)[n+](CC(=O)Nc2ccc(SC(F)F)cc2)c2ccccc21	/	i	/	/	/	/	/	/
COc1ccccc1C(CCNCc1ccccc1)c1ccc(OC(C)C)cc1 (stereo unspecified)	/	i	58%*	i	/	/	/	/
COc1ccc(S(=O)(=O)N2CCCOC2CNC(=O)C(=O)NCCc2ccco2)cc1 (stereo unspecified)	/	i	/	/	/	/	/	/
Cc1cc(C)c(S(=O)(=O)c2ccccc2C(C)C)c(=O)[nH]1	0.37	i	/	/	/	/	/	/
CC(=O)c1ccc(S(=O)(=O)Nc2ccc(-c3cn4c(n3)SCC4)cc2)cc1	0.61	i	/	/	/	/	/	/
Cc1ccc2c(c1)c1c3n2CCCNC3CCC1 (stereo unspecified)	/	i	/	/	/	/	/	/
Cc1ccc(OCCNCc2ccccc2)c(C)c1	/	i	/	/	/	/	/	/
Cc1cccc(CC(=O)NCCn2c(C)cc3ccccc32)c1	6.9*	i	i	i	87*	-3	17*	-39	KCNQ2 W236L MoA=i
O=C(CCS(=O)(=O)c1cccc2nonc12)NC1CCCCCC1	11*	i	i	i	33*	-13	36*	-40	KCNQ2 W236L MoA=i
CC(=O)c1cc(C(=O)N2CCCC(C(=O)c3ccc(Cl)cc3)C2)cs1 (stereo unspecified)	/	i	/	/	/	/	/	/
CC(=O)NCCC(=O)Nc1cc(S(=O)(=O)N2CCCCC2)ccc1Oc1ccccc1	0.32	i	/	/	/	/	/	/
CCCCCCCCNC(C)C(O)c1ccc(SC(C)C)cc1 (stereo unspecified)	6.8*	i	/	/	-56	-20	-46	-62
Cc1nc(N2CCOCC2)c2cc(-c3ccccc3)sc2n1	/	i	/	/	/	/	/	/
COc1ccc(-c2oc3ccccc3c2C(=O)OCc2ccccc2)cc1	/	i	/	/	/	/	/	/
CC(C)=CCCC(C)NC(=O)NC1CCCCC1 (stereo unspecified)	6.7*	i	i	76%*	20*	48*	12*	-43	KCNQ2 W236L MoA=i
COc1cc(OC)c2c(=O)cc(-c3ccccc3)oc2c1	/	i	/	/	/	/	/	/
COc1ccc(N=N/C(=C\O)C(=O)c2cccs2)cc1	/	i	/	/	/	/	/	/
CC(C)(C)c1ccc(S(=O)(=O)N2CCN(C(=O)C3CCC3)CC2)cc1	1.9	i	/	/	/	/	/	/
CCc1ccc(-c2nc(CN3CCC(C(=O)NCc4ccccc4OC)CC3)c(C)o2)cc1	/	i	/	/	/	/	/	/
Cc1ccc(OCC(O)Cn2c(=N)n(Cc3ccccc3)c3ccccc32)cc1 (stereo unspecified)	/	i	38%*	i	/	/	/	/
CS(=O)(=O)c1ccc(C(=O)NC(Cc2ccccc2)c2ccccc2)cc1 (stereo unspecified)	/	i	/	/	/	/	/	/
Cc1ccc(C(=O)Cc2cc3ccccc3oc2=O)c(C)c1	0.12	i	/	/	/	/	/	/
SMILES	KCNQ2 pot	KCNQ2 inh	Kir21 conf inh	HEK293 Tl flux	CHO-K1 ctr	KCNQ1 sel pot	KCNQ2 pot confirm	Kir21 spec	others
COc1cc(/C=C/c2cc(OC(C)=O)c3ccccc3n2)c(OC(C)=O)c([N+](=O)[O-])c1	0.74	i	/	/	/	/	/	/
Cc1c(N=NC2=C(O)CC(C)(C)CC2=O)cc2c(c1[N+](=O)[O-])C(C)(C)CC2(C)C	6.7*	i	i	i	42*	-11	0	-31	KCNQ2 W236L MoA=i
CC(C)CN1CN(Cc2ccccc2)CNC1=S	0.61	i	/	/	/	/	/	/
O=C(CSc1nnc(NC(=O)c2c(F)cccc2F)s1)NCc1ccc(F)cc1	2.2	i	/	/	/	/	/	/
c1ccc2c(c1)ccc1ncccc12	0.05	i	/	/	/	/	/	/
O=C(NC(=S)Nc1ccc(N2CCCCC2)cc1)c1ccco1	8.5*	i	i	i	99*	4.1*	40*	-25	KCNQ2 W236L MoA=i
CCNC(=O)[C@@H]1CCCN1C(=O)[C@H](CCCN=C(N)N)NC(=O)[C@H](CC(C)C)NC(=O)[C@@H](CC(C)C)NC(=O)[C@H](Cc1ccc(O)cc1)NC(=O)[C@H](CO)NC(=O)[C@H](Cc1c[nH]c2ccccc12)NC(=O)[C@H](Cc1cnc[nH]1)NC(=O)[C@@H]1CCC(=O)N1	0.2	i	/	/	/	/	/	/
COc1cc(OC)c(NS(=O)(=O)c2cc(Br)cnc2N)cc1Cl	0.48	i	72%*	72%*	/	/	/	/
COc1ccc2c(c1)CCc1c-2nc2ccccc2c1N1CCOCC1	/	i	/	/	/	/	/	/
Cc1ccc2oc(C(=O)N(Cc3ccncc3)CC3CCCO3)c(C)c2c1 (stereo unspecified)	/	i	/	/	/	/	/	/
COc1ccc(CNCC(O)(c2ccccc2)c2ccc(Cl)cc2)cc1 (stereo unspecified)	-5.6	-5.6*	62%*	i	/	/	/	/
Cc1cc(N2CCCCC2)nc(NCc2ccccc2)n1	1.2	i	48%*	i	/	/	/	/
CCn1c(O)c(N=NC(=O)CNC(=O)c2ccco2)c2ccccc21	2.6	i	/	/	/	/	/	/
COc1ccc(S(=O)(=O)NC2CC(=O)N(c3ccccc3)C2)cc1C (stereo unspecified)	/	i	/	/	/	/	/	/
CCCCn1c(NC(=O)C2CCCCC2)nc2ccccc21	9.6*	i	i	i	3.9*	-15	16*	-38	KCNQ2 W236L MoA=i
c1ccc(N/N=C(\Cc2ncc[nH]2)c2ccccc2)cc1	/	i	/	/	/	/	/	/
O=C(O)c1ccc(NC2=C(Cl)C(=O)c3ccccc3C2=O)cc1	-10	-10*	i	i	/	/	/	/
Cc1oc2cc3oc(=O)c(CCC(=O)N4C[C@H]5C[C@@H](C4)c4cccc(=O)n4C5)c(C)c3cc2c1C	0.08	i	/	/	/	/	/	/
CC(=O)c1ccc(S(=O)(=O)NC2CC(=O)N(c3ccc(C)c(C)c3)C2)cc1 (stereo unspecified)	/	i	/	/	/	/	/	/
CN(C)CC/C=C1\c2ccccc2Sc2ccc(Cl)cc21	0.23	i	26%*	i	/	/	/	/
COc1cccc(CN2C(=O)CCC2(C)C(=O)NCCc2ccc(OC)c(OC)c2)c1 (stereo unspecified)	/	i	/	/	/	/	/	/
CCOC(=O)COc1ccc2ccccc2c1/C=C/[N+](=O)[O-]	/	i	/	/	/	/	/	/
CCC(C)(C)n1nnnc1C(c1cc2cc(OC)ccc2[nH]c1=O)N1CCc2ccccc21 (stereo unspecified)	3	i	/	/	/	/	/	/
Cc1ccc(OCC(=O)NNC(=O)c2ccccc2OCc2c(C)noc2C)cc1	0.05	i	/	/	/	/	/	/
COc1ccc(CN2CC(C(=O)N3CC(C)CC(C)C3)CC2=O)cc1 (stereo unspecified)	2.8	i	/	/	/	/	/	/
